In PubChem BioAssay (NCI):
Where “and” joins values, the source holds several entries; their conditions need not be identical. Identical values can stand only once. This is part of a sample that, as a whole, favours compounds with a hit. Of some 79,000 tested, about 15% had one in any assay. A number with no mark means an inactive call. Calls of active or inactive are those of the source. Rule as the data show it: active = growth inhibition above about 70%; inactive = the rest.

Key:
[1] = NCI Yeast Anticancer Drug Screen. Data for the rad50 strain (AID 155);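 also: 0% = growth of vehicle-only cultures of the same strain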; settings: S. cerevisiae rad50 strain growth inhibition; at 50.0 µM; hits give high values
In short: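 Inhibition values express reduced yeast growth in compound-treated cultures relative to vehicle-treated controls.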

[2] = NCI Yeast Anticancer Drug Screen. Data for the mec2-1 strain (AID 157); settings: S. cerevisiae mec2-1 strain, at 50.0 µM, hits give high values
In short: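 Cells of the genetically defined mec2-1 yeast strain are incubated with test compound. Inhibition of growth is calculated against vehicle-treated controls.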

[3] = NCI Yeast Anticancer Drug Screen. Data for the sgs1 mgt1 strain (AID 161);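 also: 0% = growth of cultures given vehicle only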; settings: S. cerevisiae sgs1 mgt1 strain, at 50.0 µM, hits give high values
In short: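 Read-out: growth inhibition vs vehicle controls. Cells: mutant yeast strain deficient in DNA damage repair.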

[4] = NCI Yeast Anticancer Drug Screen. Data for the cln2 rad14 strain (AID 165);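 also: 0% = growth equal to vehicle treated cultures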; settings: S. cerevisiae cln2 rad14 strain, at 50.0 µM, hits give high values
In short: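 The screen exposed genetically defined yeast (cln2 rad14) to test compounds and scored growth inhibition relative to vehicle-treated controls.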

[5] = NCI Yeast Anticancer Drug Screen. Data for the bub3 strain (AID 167); settings: S. cerevisiae bub3 mutant strain, at 50.0 µM, hits give high values
In short: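 Steps: expose the mutant yeast strain to compound; grow alongside vehicle-treated cultures; measure growth; express inhibition against the vehicle cultures.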

[6] = NCI Yeast Anticancer Drug Screen. Data for the mlh1 rad18 strain (AID 175); settings: S. cerevisiae mlh1 rad18 strain growth inhibition; at 50.0 µM; hits give high values
In short: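 Compound-treated yeast growth, normalised to vehicle controls. Strain bears defined DNA repair mutations.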

Row | Compound | growth inhibition [1] | growth inhibition [2] | growth inhibition [3] | growth inhibition [4] | growth inhibition [5] | growth inhibition [6]
1 | C[C@H]1CC(=O)C[C@@H]2CC[C@@H]3[C@H](CC[C@]4(C)C(OC(=O)c5cccc6c(=O)c7ccccc7[nH]c56)CC[C@@H]34)[C@]21C (some centres undefined) | 42.4% | 22% | 45.6% | 41.9% | 5.2% | 40.9%
2 | CC1(C)N=C(NN=C2CCCCC2)SP1(=O)NNc1ncccn1 (centres undefined) | 30.1% | 11.7% | 25.8% | 1.95% | 15.1% | 23.2%
3 | C/C=C/c1cc2n(c1)C(=O)c1cc(OC3OC(C)C(NC)C(C)(O)C3O)c(C)c(O)c1NC2O (centres undefined) | 20.9% | 1.1% | 20.8% | 2.75% | 14.2% | -47.4%
4 | CC1(C)CN1C1=C(Br)C(=O)C(N2CC2(C)C)=C(Br)C1=O | 18.8% | 0.9% | 7.75% | 9.9% | -0.65% | 30.1%
5 | CCCCOP(=O)(CCCC)OCCCC.CCCCOP(=O)(CCCC)OCCCC.CCCCOP(=O)(CCCC)OCCCC.CCCCOP(=O)(CCCC)OCCCC.O.O.[Co+2].[O-][Cl+3]([O-])([O-])O | 25.4% | 5.55% | 7.35% | 17.6% | 19.8% | 5.8%
6 | NC(Cc1cnc[nH]1)C(=O)NC(Cc1cnc[nH]1)C(=O)O (centres undefined) | -5.1% | 9% | -1.5% | 10.6% | 4.45% | 7.6%
7 | CCOC(=O)Oc1c(Cl)cc(S(=O)(=O)F)cc1Cl | 99.6% (active) | 99.8% (active) | 99.6% (active) | 99.5% (active) | 99.7% (active) | 99.5% (active)
8 | COP12(OC)NC(=O)OC1(C(F)(F)F)c1ccccc1O2 (centres undefined) | -14.9% | -4% | -23.9% | -5.15% | -28% | -39%
9 | O.O.O=Cc1ccccc1O.O=Cc1ccccc1O.[Co] | 98.2% (active) | 92.2% (active) | 97.8% (active) | 79.1% (active) | 92.5% (active) | 98.3% (active)
10 | O=C(O)c1cc(CCl)ccc1O | -0.05% | -7.95% | -15.7% | -14% | 4.75% | -1.7%
11 | CCOC(CBr)OCC | 14.4% | -4.75% | 0.45% | -25.7% | 7.55% | 20.8%
12 | CN(C)CCC(C)(C#N)c1ccccc1 (centres undefined) | 8.9% | 5.7% | -4.8% | -7.05% | 13.9% | 21.1%
13 | Oc1ccc(C=NCC2CCCC[N-]2)c(O)c1.Oc1ccc(C=NCC2CCCC[N-]2)c(O)c1.[Ni+2] (centres undefined) | 7.3% | 8% | 6.55% | 5.15% | 11.2% | -8.4%
14 | CCN(CC)C(=S)SC1C(=O)NC(=O)NC1=O | 23.3% | -15.4% | 20.1% | 20.6% | 1.9% | 16.1%
15 | C[N+](C)(C)CC1CCCCCCCCCCC1=O (centres undefined) | -4.85% | -10.4% | -25.2% | 7.75% | -16.4% | -9.75%
16 | CCCCC(Br)C(=O)OCC (centres undefined) | 26.1% | 6.55% | -26.5% | -11.6% | 10.9% | 11.8%
17 | COc1cc([C@@H]2c3cc4c(c(O)c3C[C@H]3COC(=O)[C@@H]32)OCO4)cc(OC)c1OC | -5.65% and 13.2% | 9.3% and 7.85% | 2.65% and 2.95% | 0.1% and 15.8% | 15.4% and 23.4% | 28.2% and 30.5%
18 | CN1C(=O)C(=Cc2cccc([N+](=O)[O-])c2)C(=O)N(C)C1=O | 17.4% | 14.3% | 2.15% | 26.1% | 10.8% | -9.55%
19 | O=C(CP(=O)(O)O)NC(CC(=O)OCc1ccccc1)C(=O)OCc1ccccc1 (centres undefined) | 12.8% and 33% | 7.65% and -0.7% | 16.9% and 20.3% | 14.9% and 12.6% | 2.05% and 1.2% | -3.4% and 3.45%
